Source: PubChem BioAssay (Tox21)
Values joined by “and” are separate entries in the source; they are usually repeats but may differ in a detail not shown here. Equal values may be shown once. Records with an inconclusive call do not appear. Entries that show only a call come without a potency. Active and inactive are the calls of the source. Calls follow the shape of the dose curve; as a rule, active = well fitted cell-killing curve with a large enough effect in the repeat runs; inconclusive = weak or mixed curves, or effect the other way; inactive = flat fitted curve, though single readings scatter.

Test: qHTS RealTime-Glo MT Cell Viability Assay in HEK293 cells - 0 hour (AID 1224880); also: nearly all actives have a fitted effect of over 45% in size
Conditions: RealTime-Glo luminescence; series mostly up to 76.8 µM
Source text: U.S. Tox21 Program National Center for Advancing Translational Sciences [NCATS] NIH Chemical Genomics Center [NCGC] U.S. Environmental Protection Agency [EPA] National Institutes of Environmental Health Sciences [NIEHS] National Toxicology Program [NTP] U.S. Food and Drug Administration [FDA] Tox21 Assay Overview: Measure of cell viability is critical in the cell-base assay. Analysis of cell viability is necessary for the characterization of cell responses to cytotoxic drugs and environmental stress. A RealTime-Glo MT Cell Viability Assay to monitor cell viability in real time of continues cell culture during 40 hours of compound treatment was used to screen Tox21 10K library compounds in Hek293 cells. The RealTime-Glo MT Cell Viability Assay is a nonlytic, homogeneous, bioluminescent method to measure cell viability in real time using a simple, plate-based method. The assay involves adding NanoLuc luciferase and a cell-permeant prosubstrate to cells in culture. Viable cells reduce the proprietary prosubstrate to generate a substrate for NanoLuc luciferase. This substrate diffuses from cells into the surrounding culture medium, where it is rapidly used by the NanoLuc Enzyme to produce a luminescent signal. The signal correlates with the number of viable cells, making the assay well suited for cytotoxicity studies.
Tox21 Assay Protocol Summary: The mixture of Hek293 cell suspension and reagents were dispensed at 600cells/6 ul/well in 1536-well tissue culture treated black solid bottom plates using a Multidrop dispenser. After the assay plates were incubated at a 37 C/5% CO2 incubator for 5 hours, 23 nL of compounds dissolved in DMSO, positive and negative controls was transferred to the assay plate by a pintool work station. The plates were incubated at 37 C for 40 hours. The luminescence intensity were measured at 0h, 8h, 16h, 24h, 32h and 40h time points using ViewLux plate reader during compound treatment.
Potency is read from the fitted curve at half-maximal effect.

Row | Compound | Potency
1 | CC[n+]1c(-c2ccccc2)c2cc(N)ccc2c2ccc(N)cc21 | inactive
2 | COc1ccc(O)c(C(C)(C)C)c1 | inactive
3 | CCOS(=O)(=O)OCC | inactive
4 | O=P(OCCCl)(OCCCl)OCCCl | inactive
5 | CCNc1nc(Cl)nc(NC(C)(C)C#N)n1 | inactive
6 | Brc1ccc(Br)cc1 | inactive
7 | COc1ccc(CO)cc1 | inactive
8 | N#Cc1c(Cl)c(Cl)c(Cl)c(C#N)c1Cl | inactive
9 | ClC(Cl)=C(Cl)C(Cl)=C(Cl)Cl | inactive
10 | CC(O)CN(CC(C)O)CC(C)O (stereo not given) | inactive
11 | CCOP(=O)(OCC)OCC | inactive
12 | COc1ccc(C=O)cc1OC | inactive
13 | CCOP(=S)(OCC)SCSC(C)(C)C | inactive
14 | CCC(=O)Nc1ccc(Cl)c(Cl)c1 | inactive
15 | CC(C)(O)C(=O)Nc1ccc([N+](=O)[O-])c(C(F)(F)F)c1 | inactive
16 | CNC(=O)CSP(=S)(OC)OC | inactive
17 | O=[N+]([O-])c1ccc(Nc2ccccc2)cc1 | inactive
18 | CCC/C=N/O | inactive
19 | [CH3][Sn]([Cl])([Cl])[Cl] | inactive
20 | Cc1cc(Cl)ccc1N=CN(C)C | inactive

Row | Compound | Potency
21 | O=C(O)CF | inactive
22 | Nc1ncn[nH]1 | inactive
23 | S=c1[nH]c2ccccc2[nH]1 | inactive
24 | ClC(Cl)(Cl)Br | inactive
25 | CC(C)(c1ccc(OCC2CO2)cc1)c1ccc(OCC2CO2)cc1 (stereo not given) | inactive
26 | NN=C(N)N | inactive
27 | CCCCSP(=O)(SCCCC)SCCCC | inactive
28 | O=C1Nc2ccc(Cl)cc2C(c2ccccc2)=NC1O (stereo not given) | inactive
29 | CN(C)P(=O)(N(C)C)N(C)C | inactive
30 | C[N+](C)(C)CC(=O)[O-] | inactive
31 | CC(C)Nc1ccc(Nc2ccccc2)cc1 | 7.73 µM (active) and 19.5 µM (active)
32 | c1ccc(C2CO2)cc1 (stereo not given) | inactive
33 | Clc1ccccc1-c1nnc(-c2ccccc2Cl)nn1 | inactive
34 | CCN(CC)C(=O)C(C)Oc1cccc2ccccc12 (stereo not given) | inactive
35 | Nc1ccc2ccccc2c1 | inactive
36 | Clc1cccc(Cl)c1 | inactive
37 | Cc1cccc(N=Nc2ccc(N(C)C)cc2)c1 | inactive
38 | CCC1(c2ccc(N)cc2)CCC(=O)NC1=O (stereo not given) | inactive
39 | N#Cc1nn(-c2c(Cl)cc(C(F)(F)F)cc2Cl)c(N)c1S(=O)C(F)(F)F (stereo not given) | inactive
40 | C[N+](C)(C)C | inactive
